Test results: PubChem BioAssay AID1851 (National Center for Advancing Translational Sciences (NCATS), 2009)
The whole screen tested about 16,000 compounds, of which about 5,100 (32%) were called active. Not shown: some 25% with an inconclusive outcome. The call rests on the fitted dose curve; in most records, active means well fitted curve in the direction sought with a large enough effect; inconclusive means small, poorly fitted or top-dose-only effect, or effect the other way; inactive means no such curve, though single readings can be large or run the other way. The list shows a part of the results.

biological target: Cytochrome P450 3A4 (Homo sapiens) (UniProt P08684); assay: Cytochrome panel assay with activity outcomes; conditions: recombinant CYP, pro-luciferin dealkylation, luminescence, p450-cyp3a4; series mostly up to 57.1 µM; activity, negative = inhibition: at the top concentration
On the % scale 0 is the no-effect control and ±100 the full control effect.

Cytochrome P450 3A4 (Homo sapiens), sequence (P08684 whole entry, looked up): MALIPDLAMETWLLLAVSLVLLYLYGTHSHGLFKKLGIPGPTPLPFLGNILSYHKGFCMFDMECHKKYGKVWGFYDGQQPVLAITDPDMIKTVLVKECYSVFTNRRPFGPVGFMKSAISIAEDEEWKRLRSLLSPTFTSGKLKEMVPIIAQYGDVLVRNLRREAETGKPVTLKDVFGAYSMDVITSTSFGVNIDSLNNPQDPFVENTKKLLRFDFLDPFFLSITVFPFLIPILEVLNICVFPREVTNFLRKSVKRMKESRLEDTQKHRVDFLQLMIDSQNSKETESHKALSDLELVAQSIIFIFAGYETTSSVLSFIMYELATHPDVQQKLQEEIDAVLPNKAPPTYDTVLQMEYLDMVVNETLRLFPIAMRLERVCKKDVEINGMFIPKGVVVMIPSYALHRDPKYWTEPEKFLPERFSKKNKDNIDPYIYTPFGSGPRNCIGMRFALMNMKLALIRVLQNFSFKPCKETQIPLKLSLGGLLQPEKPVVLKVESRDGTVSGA

Row | SMILES | activity, negative = inhibition | AC50
1 | CC1CCCC(C)N1C(=O)C1CC(c2ccc(F)cc2)=NO1 (stereo not drawn) |  | 11.2 µM (active)
2 | O=c1[nH]c(=O)n([C@@H]2C[C@H](O)[C@H](CO)O2)cc1C(F)(F)F | -12.5% [at 25.6 µM] (inactive) | 
3 | CN(C)C(=O)c1ccc(-c2ccc3ncnc(N4CCC(C(=O)O)CC4)c3c2)cc1 | 1.85% (inactive) | 
4 | N#Cc1cc(-c2ccc(Cl)cc2)cnc1Sc1ccccc1 | -8.46% (inactive) | 
5 | O=C(O)/C=C\C(=O)N1Cc2cc3ccccc3nc2C1 | -8.05% [at 11.4 µM] (inactive) | 
6 | O=Nc1c(-c2c(O)[nH]c3ccccc23)[nH]c2ccccc12 |  | 7.94 µM (active)
7 | O=C(N/N=C1\CCCc2ccccc21)c1ccc([N+](=O)[O-])cc1Cl | -11.3% [at 2.29 µM] (inactive) | 
8 | CSc1nnnc2ccccc12 | -8.64% [at 11.4 µM] (inactive) | 
9 | C/C(=N\NC(=O)c1[nH]c2c([N+](=O)[O-])cc(C)cc2c1-c1ccccc1)c1cccnc1 |  | 1.12 µM (active)
10 | C/C(=N\N=C(c1ccccc1)c1ccccc1)c1cccs1 |  | 14.1 µM (active)
11 | CC(/C=C1\N=C(SCc2ccccc2Cl)SC1=O)=C\c1ccccc1 |  | 14.1 µM (active)
12 | CCC(=O)c1ccc2c(c1)N(CCCN(C)C)c1ccccc1S2 | -19.6% (inactive) | 
13 | O=C(NCCCN1CCc2ccccc2C1)Nc1ccc(Cl)cc1 | 18.3% (inactive) | 
14 | Cc1cc(C)c(S(=O)(=O)Nc2ccccc2C(F)(F)F)c(C)c1 |  | 2.51 µM (active)
15 | c1ccc(CNc2ncncc2-c2ccoc2)cc1 |  | 2 µM (active)
16 | N[C@H](C(=O)O)c1nn[nH]n1 | -1.46% (inactive) | 
17 | CCCCc1c2ccccc2nc2[nH]c3ccccc3c12 |  | 15.8 µM (active)
18 | COCC(=O)N1CCC2(CC1)CN(Cc1ccccc1OC)C2 | 19.7% (inactive) | 
19 | Cc1[nH]n(C(C)(C)C)c(=O)c1Sc1ccc(Cl)cc1 |  | 15.8 µM (active)
20 | CC(=O)OC[C@@H]1O[C@@H](O/N=C2/C[C@@H](O)[C@@H](O)[C@@H]3[C@@H]4C(=O)N(C[C@@H]5CCCO5)C(=O)[C@H]4CC[C@H]23)[C@H](OC(C)=O)[C@H](OC(C)=O)[C@@H]1OC(C)=O | -12.5% [at 11.4 µM] (inactive) | 

Row | SMILES | activity, negative = inhibition | AC50
21 | CCc1ccc(/C=C\C(=O)N2CCc3ccccc3C2)cc1 | -11.1% (inactive) | 
22 | CC(C)c1ccc(/C(C(=O)O)=C(\O)C(=O)O)cc1 | -12.9% [at 11.4 µM] (inactive) | 
23 | NC(=O)N[C@H]1NC(=O)NC1=O | -8.61% [at 25.6 µM] (inactive) | 
24 | CCCCN(C)CCCNC(=O)CCn1nc(-c2ccccc2)ccc1=O |  | inactive
25 | COCCNc1ncnc2ccc(-c3ccc(C(=O)N(C)C)cc3)cc12 |  | 15.8 µM (active)
26 | CS(=O)(=O)c1ccc(/C=N\NC(N)=S)cc1 | -4.4% [at 11.4 µM] (inactive) | 
27 | C[C@H]1C=C2C=C[C@H](C)[C@H](CC[C@@H]3C[C@@H](O)CC(=O)O3)[C@H]2[C@@H](OC(=O)[C@@H](C)CCO)C1 |  | 12.6 µM (active)
28 | CCOC(=O)c1c(C)c(C)n2c1NC(=O)C2 | -20.8% [at 11.4 µM] (inactive) | 
29 | NCCOB(c1ccccc1)c1ccccc1 |  | 12.6 µM (active)
30 | CCC(=O)c1ccc(OCc2ccc(C(=O)OC)cc2)c(OC)c1 |  | 4.47 µM (active)
31 | Cc1ccc(C(C)C)n1C(=O)OC(C)(C)C | -18.1% [at 11.4 µM] (inactive) | 
32 | O=C1CCC(c2ccccc2)=NN1c1nc2ccccc2s1 | -23.1% [at 11.4 µM] (inactive) | 
33 | [Cu].[O-]/N=C1/C(=[OH+])Nc2ccccc21.[O-]Nc1c(O)[nH]c2ccccc12 | 1.34% [at 11.4 µM] (inactive) | 
34 | CCCCN=C1N/C(=C\c2ccco2)C(=O)N1c1ccccc1 | -25.2% (inactive) | 
35 | O=C(CCN1CCOCC1)Nc1ccc(F)cc1F | -14.9% [at 11.4 µM] (inactive) | 
36 | COCC(=O)N1CCC2(CCCN(C(=O)Nc3cccc(C#N)c3)C2)CC1 | -14.3% (inactive) | 
37 | CCC(NC(=O)c1ccccc1NC(=O)c1ccco1)C(=O)NC1CCCCC1 (stereo not drawn) |  | 6.31 µM (active)
38 | O=C1N=C2SCCN2/C1=C\c1c(Cl)cccc1Cl |  | 10 µM (active)
39 | COc1ccc(C(=O)Nn2cnc3ccccc3c2=O)c(OC)c1 |  | 25.1 µM (active)
40 | OC(COc1ccc(OCC(O)CN2CCCCCC2)cc1)CN1CCCCCC1 (stereo not drawn) | 3.14% (inactive) | 

Row | SMILES | activity, negative = inhibition | AC50
41 | COc1ccccc1NC(=O)c1sc2ncn(Cc3ccccc3C)c(=O)c2c1C |  | 4.47 µM (active)
42 | CC(CCc1ccccc1)NS(=O)(=O)c1ccccc1 (stereo not drawn) | -25.4% (inactive) | 
43 | O=C1C=CC(=Nc2cccc3c(N=C4C=CC(=O)O4)cccc23)O1 | -24.5% [at 11.4 µM] (inactive) | 
44 | COc1ccccc1Nc1nc(-c2sc(NC(=O)c3ccc([N+](=O)[O-])cc3)nc2C)cs1 |  | 8.91 µM (active)
45 | Cc1cccc(CNc2ncncc2-c2ccccc2C(F)(F)F)c1 |  | 0.0794 µM (active)
46 | Cn1cccc1C(=O)N1CCC2(CC1)CN(c1ccncc1)C2 | -15.8% (inactive) | 
47 | COc1ccc(NC(=O)N2CCCC3(CCN(C(=O)c4ccc(OC)cc4)CC3)C2)cc1 |  | 12.6 µM (active)
48 | CC(C)NC(=O)CC(=O)N/N=C/c1ccc(F)cc1 | -0.68% (inactive) | 
49 | Cc1cc(O)c(C(C)C)cc1CN1CCCCC1 | -7.75% [at 11.4 µM] (inactive) | 
50 | Cc1cc2nc(-c3ccc(SCC(=O)N4CCc5ccccc54)nc3)[nH]c2cc1C | -3.98% [at 2.29 µM] (inactive) | 
51 | O=C(NNc1nc2ccccc2s1)C1CC1 | -5.94% (inactive) | 
52 | CN(C)Cc1ccccc1-c1ccc2ncnc(NCc3ccccc3)c2c1 |  | 15.8 µM (active)
53 | O=C(Nc1ccc2c(c1)OCCO2)c1cc2sccc2n1Cc1ccc(F)cc1 |  | 5.01 µM (active)
54 | O=C(CN1CCN(CC(=O)Nc2ccccc2Cl)CC1)Nc1ccc2c(c1)OCCO2 |  | 14.1 µM (active)
55 | Cc1cc(N)c2cc(NC(=O)Nc3ccc4nc(C)cc(N)c4c3)ccc2n1 | -7.21% [at 11.4 µM] (inactive) | 
56 | CCOC(=O)c1sc(NS(=O)(=O)c2ccccc2)nc1C | -13.8% (inactive) | 
57 | O=C(Cc1ccccc1I)Nc1ccccc1 | -28.6% (inactive) | 
58 | O=C(c1ccncc1)N1CCC2(CC1)CN(c1ncccn1)C2 | -26.6% (inactive) | 
